# Screening data deposited in PubChem by several laboratories.
# Lmaj promast: inhibitors of Leishmania major promastigote growth; 200,000 compounds, 9% hits; inhibition, % at 10 µM; Leishmania major promastigotes, resazurin fluorescence viability; AID 1063; in the data active means inhibition above about 50%;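 further: promastigotes grown with compound for 44 hours at 28 °C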
# Calpain2 inh: inhibitors of pig calpain II; purified calpain II, fluorogenic peptide substrate, 30 min; inhibition, % at 16 µM; 220,000 compounds, 0.37% hits; AID 1236;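 active means inhibition above about 50%, limit read from the data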
# WT yeast gro inh: growth inhibition of WT yeast, mitochondrial fusion screen. mitochondrial fusion phenotypic screen, WT strain. 190,000 compounds, 2.1% hits. inhibition, % at 10 µM; in the data active means inhibition above about 58%; tested in S. cerevisiae
# Cl transport mod: modulators of human KCC2 chloride dependent transport. 190,000 compounds, 2.2% hits. Q9H2X9. KCC2 cells, thallium flux FluoZin-2 fluorescence. B-score of Tl+ flux slope (higher = more flux/activation; lower = inhibition) at 10 µM;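 active means thallium flux slope and its plate-corrected score both differing from the plate sample mean at a set confidence after two filtering rounds, in either direction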;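 further: slope of fluorescence scaled to starting intensity during 10 to 20 s after thallium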
# ROMK mod: modulators of human ROMK potassium channel. 130,000 compounds, 2% hits. B-score at 10 µM. Tet-inducible ROMK, thallium flux fluorescence; actives lie on both sides;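 active means signal ratio slope over the read window, or its plate-corrected B-score, at least 3 SD from the plate mean, either direction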;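 further: B-score of the F/F0 ratio slope over 7 to 12 s after thallium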
# Target sequence (P48048 whole entry, looked up): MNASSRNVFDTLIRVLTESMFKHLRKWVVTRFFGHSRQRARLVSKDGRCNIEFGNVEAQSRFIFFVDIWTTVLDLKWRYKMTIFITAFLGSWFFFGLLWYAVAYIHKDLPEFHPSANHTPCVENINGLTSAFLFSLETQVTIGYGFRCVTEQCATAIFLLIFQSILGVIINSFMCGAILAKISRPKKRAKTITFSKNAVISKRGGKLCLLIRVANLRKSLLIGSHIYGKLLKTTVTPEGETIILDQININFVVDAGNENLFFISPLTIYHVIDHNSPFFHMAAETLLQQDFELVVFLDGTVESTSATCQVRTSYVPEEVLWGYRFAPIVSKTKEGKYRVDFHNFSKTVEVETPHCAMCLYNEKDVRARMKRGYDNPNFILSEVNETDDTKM
# Numbers without * were called inactive; · = not tested or not shown. Shown are actives, neighbours in structure and some others; about 12% of the full set was active somewhere.
SMILES,Lmaj promast,Calpain2 inh,WT yeast gro inh,Cl transport mod,ROMK mod
Cc1nc(CSc2nnc3scc(-c4ccc(Cl)cc4)n23)cs1,5,18,-1,-1.9,-0.91
CC(=O)c1cc(-c2ccccc2)n(CC(=O)Nc2cccc(C)c2)c1C,64*,2,-2,-0.74,-0.97
CC1CCCC(N2CCN(C(=O)c3cccc(F)c3)CC2)C1 (stereo not given),81*,-32,-5,0.12,·
CCc1cc(C(=O)NNC(=S)Nc2cc(C)ccc2C)cs1,7,-16,-13,10*,·
O=S(=O)(c1ccc(Br)s1)N1CCNCC1,·,1,·,0.67,·
COc1ccc(N2CCN(S(=O)(=O)c3cnc[nH]3)CC2)cc1,·,11,·,0.011,·
COc1cccc(/C=N/NC(=O)c2ccc([N+](=O)[O-])cc2Cl)c1O,99*,13,-4,-0.28,-0.077
Cc1nccn1CC(=O)N/N=C/c1cccs1,·,-15,·,0.44,-0.037
COc1ccc(/C=N/Nc2nc3ccccc3s2)cc1O,9,6,31,-1.4,-0.012
COc1ccc(N2CCN(Cc3nnnn3C3CCCCC3)CC2)cc1,0,-15,-9,-0.012,0.037
O=C1CC(c2ccccc2Cl)=NN(c2ncnc3ccccc23)C1=O,83*,-15,-17,-0.17,1.2
Cc1ccc(NS(=O)(=O)c2cccc(C(=O)N/N=C/c3c(C)nn(-c4ccccc4)c3N3CCCC3)c2)c(C)c1,64*,-198,-21,-0.0062,-0.48
N/C(=N\OC(=O)c1ccc(Cl)c(Cl)c1)c1ccccn1,-4,6,27,0.64,·
CCN(CC)S(=O)(=O)c1cccc(C(=O)Nc2nc3cc4c(cc3s2)OCCO4)c1,93*,-125,23,-1.6,-1.1
COc1ccc(N2CCN(C(=O)c3ccccc3)CC2)c([N+](=O)[O-])c1,8,10,0,0.52,0.96
CCNc1c([N+](=O)[O-])c(=O)n(CC)c2ccccc12,·,-7,·,-0.36,·
Cn1cc(Cl)c(C(=O)Nc2cnn(Cc3ccc(F)cc3)c2)n1,99*,9,12,-1.2,-0.71
COc1cccc(CNc2nc3ccccc3n2CCN2CCCCC2)c1OC,100*,-14,4,-2.2,-0.12
COc1cccc(NC(=O)Cn2c(=O)oc3cc(S(=O)(=O)N4CCCC4)ccc32)c1,·,11,·,0.34,0.87
COc1cc(/C=N/Nc2nc(Nc3ccccc3)nc(-n3nc(C)cc3C)n2)cc(OC)c1OC,100*,-161,2,-0.21,-0.98
O=C(CN1CCN(S(=O)(=O)c2ccccc2[N+](=O)[O-])CC1)NC(=O)NCc1ccco1,6,-92,-18,-0.35,-0.4
CN(CCCNC(=O)c1cccn2c(=O)c3ccccc3nc12)Cc1ccccc1,100*,-259,-2,-0.68,-1.4
CCn1c(Sc2nc(C)nc3scc(-c4cccs4)c23)n[nH]c1=O,30,-31,82*,-1.7,·
CC1=CC2=NC(=O)/C(=C\c3cccn3CCOc3cc(C)cc(C)c3)C(=N)N2O1,3,88*,40,-0.72,-0.58
COC(=O)[C@@H]1C[C@H]1[C@@H](NS(=O)(=O)c1ccccc1)c1ccccc1,-1,15,2,-0.088,1
SMILES,Lmaj promast,Calpain2 inh,WT yeast gro inh,Cl transport mod,ROMK mod
Cc1cc(C(=O)c2ccc(C(C)(C)C)cc2)c(NC(=O)CCl)s1,96*,18,55,-0.043,0.13
Cc1nc2ccccc2c(=O)n1/N=C/c1ccccc1O,·,16,·,-0.56,-0.036
CCCCC(=O)Nc1ccc(NC(=O)c2cccs2)cn1,83*,-8,-2,-0.49,0.7
[O-][n+]1onc2c3ccnnc3ccc21,1,-9,5,1,·
C/C(=N\Nc1cccc(Cl)c1)C1(C)N(O)C(C)(C)C(c2ccco2)=[N+]1[O-] (stereo not given),·,0,·,-2.6,·
N#C/C(C(N)=O)=c1/ccc2c(c1)N1C3=C(CCCC3)CC3CCCCC31N=2 (stereo not given),74*,8,30,0.03,1.2
CC(C)(C)NC(=O)CN(C(=O)C1CSC(=O)C1)c1ccccc1F (stereo not given),3,1,3,0.014,-0.49
O=C(CCC1CCCN(C(=O)c2ccsc2)C1)N1CCN(c2ccccn2)CC1 (stereo not given),·,-9,·,-1.2,·
CCOC(=O)C(=Cc1ccc(Br)cc1)C(=O)OCC,·,7,·,-0.49,·
